Read-out in assay [1]: Interleukin-6 (IL6), IL6 (gene 3569)
In words: BSK_CASM3C_IL6: BioMAP Diversity Plus: CASM3C Assay for Interleukin-6 (IL6) Biomarker Activity for (AID 2283040). Particulars: primary human coronary artery smooth muscle cells; actives raise or lower the signal.

Read-out in assay [2]: Tissue plasminogen activator (tPA), PLAT (gene 5327)
In words: BSK_BE3C_tPA: BioMAP Diversity Plus: BE3C Assay for Tissue plasminogen activator (tPA) Biomarker Activity (AID 2283041).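 Note: tPA level quantified by ELISA one day after compound addition.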 Particulars: primary human bronchial epithelial cells; actives raise or lower the signal. The method in brief:
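Human primary bronchial epithelial cells were dosed with chemical and tPA biomarker levels measured by ELISA 24 hours later. Activity was fitted bidirectionally against DMSO as negative control and baseline.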

Read-out in assay [3]: Interleukin-8 (IL8), CXCL8 (gene 3576)
In words: BSK_CASM3C_IL8: BioMAP Diversity Plus: CASM3C Assay for Interleukin-8 (IL8) Biomarker Activity (AID 2283042).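 Note: IL-8 protein level quantified by ELISA.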 Particulars: primary human coronary artery smooth muscle cells; actives raise or lower the signal.

Read-out in assay [4]: Human Leukocyte Antigen - DR isotype (HLADR), HLA-DRA (gene 3122)
In words: BSK_CASM3C_HLADR: BioMAP Diversity Plus: CASM3C Assay for Human Leukocyte Antigen - DR isotype (HLADR) Biomarker Activity (AID 2283043).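 Note: cell-surface HLA-DR protein level quantified by ELISA.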 The following applies: primary human coronary artery smooth muscle cells; actives raise or lower the signal.

Read-out in assay [5]: Macrophage colony-stimulating factor (MCSF), CSF1 (gene 1435)
In words: BSK_CASM3C_MCSF: BioMAP Diversity Plus: CASM3C Assay for Macrophage colony-stimulating factor (MCSF) Biomarker Activity (AID 2283044).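 Note: M-CSF protein amount quantified by ELISA after 24 h exposure.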 Particulars: primary human coronary artery smooth muscle cells; actives raise or lower the signal.

Read-out in assay [6]: Low-density lipoprotein receptor (LDLR), LDLR (gene 3949)
In words: BSK_CASM3C_LDLR: BioMAP Diversity Plus: CASM3C Assay for Low-density lipoprotein receptor (LDLR) Biomarker Activity (AID 2283045).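 Note: LDLR protein level on the cell surface quantified by ELISA.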 Particulars: primary human coronary artery smooth muscle cells; actives raise or lower the signal.

Read-out in assay [7]: Monocyte Chemoattractant Protein-1 (MCP1), CCL2 (gene 6347)
Briefly: BSK_CASM3C_MCP1: BioMAP Diversity Plus: CASM3C Assay for Monocyte Chemoattractant Protein-1 (MCP1) Biomarker Activity (AID 2283046).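 Note: MCP-1 level quantified by ELISA 24 h after dosing.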 Particulars: primary human coronary artery smooth muscle cells; actives raise or lower the signal.

A short description of assay [8]: BSK_CASM3C_Proliferation: Cell Proliferation Assessment in the BioMAP Diversity Plus: CASM3C Assay (AID 2283047).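 Note: sulforhodamine B total protein stain as relative cell number at 560 nm; sub-confluent cells exposed 48 h before staining; fitted both ways against DMSO so gain or loss of cell number.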 The following applies: primary human coronary artery smooth muscle cells.
Read-out in assay [9]: Monokine induced gamma interferon (MIG), CXCL9 (gene 4283)
In words: BSK_CASM3C_MIG: BioMAP Diversity Plus: CASM3C Assay for Monokine induced gamma interferon (MIG) Biomarker Activity (AID 2283048).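 Note: MIG protein level measured by ELISA.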 The following applies: primary human coronary artery smooth muscle cells; actives raise or lower the signal.

Read-out in assay [10]: serum amyloid A (SAA), SAA1 (gene 6288)
Briefly: BSK_CASM3C_SAA: BioMAP Diversity Plus: CASM3C Assay for serum amyloid A (SAA) Biomarker Activity (AID 2283049).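 Note: SAA protein level quantified by ELISA.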 The following applies: primary human coronary artery smooth muscle cells; actives raise or lower the signal.

Calls of active or inactive are those of the source. Rule for the calls: active = hit-call score of the fitted dose curve at least 0.9, where 1 is the maximum; inactive = score below 0.9.

One may read the AC50 as the concentration giving half of the maximal activity seen. `N#Cc1c[nH]cc1-c1cccc2c1OC(F)(F)O2`: the result in [1], in [2], in [3], in assay [4], in [5] and in assay [6] was inactive. The result in [7], in assay [9] and in [10] was inactive. Also, the AC50 in [8] was 20 µM (active).
With `CC1(C)CCC(=Cc2ccc(Cl)cc2)C1(O)Cn1cncn1` (stereo not given), the outcome in [1], in [2], in assay [3], in [4], in assay [5] and in [6] was inactive. Besides, the outcome in assay [7], in assay [8], in [9] and in assay [10] was inactive.
As to `COC(=O)NC(=S)Nc1ccccc1NC(=S)NC(=O)OC`, the outcome in [1], in [2], in assay [3], in assay [4], in assay [5] and in [6] was inactive. In addition, the outcome in [7], in [8], in [9] and in assay [10] was inactive.
Take `Nc1c(Cl)c(Cl)nc(C(=O)O)c1Cl`: the result in [1], in assay [2], in [3], in [4], in assay [5] and in [6] was inactive. The outcome in assay [7], in assay [8], in assay [9] and in assay [10] was inactive.
As to `CCOP(=O)(OCC)Oc1nc(Cl)c(Cl)cc1Cl`, the outcome in assay [1], in [2], in assay [3], in assay [4], in assay [5] and in [6] was inactive. Also, the outcome in assay [7], in [8], in [9] and in [10] was inactive.
Regarding `CCNP(=S)(OC)O/C(C)=C/C(=O)OC(C)C` (stereo not given), the result in [1], in assay [2], in assay [3], in [4], in assay [5] and in assay [6] was inactive. In addition, the outcome in assay [7], in [8], in [9] and in assay [10] was inactive.
For `Nc1c(Cl)c(F)nc(OCC(=O)O)c1Cl`, the result in [1], in [2], in assay [3], in assay [4], in assay [5] and in [6] was inactive. In addition, the result in [7], in assay [8], in [9] and in [10] was inactive.
Regarding `CCN(CC)C(=O)C(C)Oc1cccc2ccccc12` (stereo not given), the result in assay [1], in assay [2], in [3], in assay [4], in [5] and in assay [6] was inactive. The outcome in [7], in [9] and in assay [10] was inactive. Also, the AC50 in assay [8] is 0.531 µM (active).
As to `COP(=S)(OC)SCn1nnc2ccccc2c1=O`, the result in assay [1], in [2], in [3], in [4], in [5] and in assay [6] was inactive. For the same compound, the result in assay [7], in assay [8], in [9] and in assay [10] was inactive.
For `Cc1c(COC(=O)[C@@H]2[C@H](/C=C(\Cl)C(F)(F)F)C2(C)C)cccc1-c1ccccc1`, the result in [1], in assay [2], in assay [3], in assay [4], in [5] and in assay [6] was inactive. Besides, the result in [7], in assay [8], in assay [9] and in assay [10] was inactive.
As for `CCOc1nc(F)cc2nc(S(=O)(=O)Nc3c(Cl)cccc3Cl)nn12`, the result in [1], in [2], in [3], in assay [4], in [5] and in assay [6] was inactive. The result in assay [7], in [8], in assay [9] and in [10] was inactive.
Take `CC(C)Nc1nc(Cl)nc(NC(C)C)n1`: the outcome in assay [1], in [2], in assay [3], in assay [4], in [5] and in assay [6] was inactive. In addition, the result in assay [7], in [8], in assay [9] and in assay [10] was inactive.
On to `O=C(Nc1ccccc1-c1ccc(Cl)cc1)c1cccnc1Cl`, for which the outcome in assay [1], in [2], in assay [3], in assay [4], in assay [5] and in assay [6] was inactive. Besides, the result in [7], in [8], in assay [9] and in assay [10] was inactive.
`CC(C)N1C(=O)N(c2ccccc2)CSC1=NC(C)(C)C`: the outcome in assay [1], in assay [2], in assay [3], in assay [4], in assay [5] and in assay [6] was inactive. Moreover, the result in assay [7], in assay [9] and in assay [10] was inactive. In assay [8], the AC50 is 30 µM (active).
`CC(C)C1(C)N=C(c2ncccc2C(=O)O)NC1=O` (stereo not given): the result in assay [1], in assay [2], in assay [3], in assay [4], in assay [5] and in [6] was inactive. In addition, the outcome in assay [7], in [8], in assay [9] and in assay [10] was inactive.
As for `Cn1c(-c2ccccc2)cc(-c2ccccc2)[n+]1C`, the outcome in [1], in assay [2], in [3], in assay [4], in [5] and in assay [6] was inactive. Further, the outcome in [7], in [8], in assay [9] and in [10] was inactive.
On to `CC(C)Oc1cccc(NC(=O)c2ccccc2C(F)(F)F)c1`, for which the outcome in assay [1], in assay [2], in assay [3], in assay [4], in assay [5] and in [6] was inactive. The result in [7], in assay [8], in assay [9] and in [10] was inactive.
Take `CCOC(=O)C(C)OC(=O)c1cc(Oc2ccc(C(F)(F)F)cc2Cl)ccc1[N+](=O)[O-]` (stereo not given): the result in [1], in [2], in assay [3], in assay [4], in assay [6] and in assay [8] was inactive. The outcome in [9] and in [10] was inactive. Moreover, the AC50 in assay [5] is 0.989 µM (active); in [7], 8.51 µM (active).

The values are drawn from PubChem BioAssay (EPA / NIEHS).
